High-throughput results deposited in PubChem BioAssay by Sanford-Burnham Center for Chemical Genomics.
Most compounds without a hit are left out; they make up all but 2.6% or so of the library.
eIF4H inh – human eIF4H binding inhibitors, primary screen, translation initiation inhibitor project, biochemical, uHTS, fluorescence polarization | inhibition, % at 35 µM | AID 2012, 2009 | eIF4H fluorescence polarization binding assay | 0.94% of 290,000 active;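 further: calls also rest on retests at 20 µM and on dose response follow-up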
PABP FP inh – PABP poly(A) RNA binding inhibitors, primary screen, biochemical, fluorescence polarization, uHTS | Polyadenylate-binding protein 1 (Homo sapiens), P11940 | calls only at 35 µM | 1% of 290,000 active;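 further: calls also rest on retests at 20 µM and on dose response follow-up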
Target sequence (P11940 whole entry, looked up): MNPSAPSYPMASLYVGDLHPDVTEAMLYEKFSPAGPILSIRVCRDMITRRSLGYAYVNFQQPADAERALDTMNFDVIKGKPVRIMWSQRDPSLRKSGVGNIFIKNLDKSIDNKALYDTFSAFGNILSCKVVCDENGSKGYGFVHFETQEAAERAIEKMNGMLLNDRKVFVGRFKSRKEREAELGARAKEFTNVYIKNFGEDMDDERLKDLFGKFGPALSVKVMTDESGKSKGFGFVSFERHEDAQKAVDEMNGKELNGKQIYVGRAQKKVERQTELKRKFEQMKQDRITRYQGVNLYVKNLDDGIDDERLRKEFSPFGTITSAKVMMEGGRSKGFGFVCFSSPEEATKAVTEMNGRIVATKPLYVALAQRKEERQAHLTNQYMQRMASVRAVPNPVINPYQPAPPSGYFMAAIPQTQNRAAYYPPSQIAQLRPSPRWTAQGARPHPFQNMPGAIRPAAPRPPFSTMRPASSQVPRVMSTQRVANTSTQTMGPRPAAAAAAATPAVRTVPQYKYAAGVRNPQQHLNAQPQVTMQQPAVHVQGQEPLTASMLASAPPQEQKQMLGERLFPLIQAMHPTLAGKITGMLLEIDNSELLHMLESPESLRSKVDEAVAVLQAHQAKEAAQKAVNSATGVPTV
A3G deaminase – APOBEC3G DNA deaminase inhibitors, primary screen, biochemical, fluorescence, single-stranded DNA substrate, uHTS. recombinant A3G, ssDNA deamination FAM/TAMRA fluorescence. inhibition, % at 20 µM. 0.28% of 330,000 active. AID 493012, 2011;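 active means inhibition of at least 40% at 20 µM, with no more than 30% in the related APOBEC3A deaminase screen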
A3A deaminase – APOBEC3A ssDNA deaminase inhibitors, primary screen, selectivity assay for APOBEC3G inhibitor project, biochemical, FAM/TAMRA oligo cleavage fluorescence; DNA dC->dU-editing enzyme APOBEC-3A (Homo sapiens), P31941; inhibition, % at 20 µM; 0.41% of 330,000 active; recombinant A3A, FAM/TAMRA ssDNA deamination fluorescence;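 active means at least 40% inhibition at 20 µM here, with at most 30% in a related deaminase screen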
PABP1 MLLE inh – inhibitors of PABP1 MLLE–PAM2 peptide binding, primary screen, biochemical, fluorescence polarization, FITC-PAM2, GST-MLLE. Polyadenylate-binding protein 1 (Homo sapiens), P11940. inhibition, % at 20 µM. 0.36% of 360,000 active. AID 588489, 2011; in the data active means inhibition above about 35%, passing the limit was not always enough
PHOSPHO1 block – PubChem AID 1565 | Phosphoethanolamine/phosphocholine phosphatase (Homo sapiens), Q8TCT1 | recombinant PHOSPHO1, absorbance phosphatase assay | inhibition, % at 13.3 µM | 1.1% of 290,000 active; in the data active means inhibition above about 60%
Numbers stand for hits; . = inactive; ? = inconclusive; / = not tested or not shown; + = active, no number. Unless noted, how the calls were made is not given here.

SMILES	eIF4H inh	PABP FP inh	A3G deaminase	A3A deaminase	PABP1 MLLE inh	PHOSPHO1 block
CC1=NN(C(=O)c2ccccc2-n2cccc2)C(O)(C(F)(F)F)C1 (stereo unspecified)	54	+	.	.	.	.
CCCn1c(N)cc(=O)n(CCC)c1=O	.	.	.	.	.	.
CCn1c(SCC(=O)c2[nH]c(C)c(C(C)=O)c2C)nnc1-c1ccncc1	.	.	.	.	.	.
COc1cc(-c2cc(=O)c3ccc(O)cc3o2)cc(OC)c1OC	/	/	/	/	45.5	/
O=C(O)c1cccc(-n2cccc2C=C2C(=O)c3ccccc3C2=O)c1	.	.	.	.	.	.
CCCCCC(=O)Nc1nc(C)c(-c2csc(Nc3cc(Cl)ccc3OC)n2)s1	.	.	.	.	.	88.9
Cc1nc(-c2ccccc2)sc1-c1ccn[nH]1	?	+	.	.	.	.
FC(F)(F)c1ccccc1NC(=S)Nc1cccc2cnccc12	94	+	/	/	.	.
CCOC(=O)CSc1nc(N)c(C#N)c(-c2ccc(OCC)cc2)c1C#N	.	.	.	.	.	.
CC1=NN(c2ccc(Cl)c(C(=O)O)c2)C(=O)/C1=C\c1ccc(-c2ccc(C(=O)O)cc2)o1	52	.	/	/	.	.
O=C(Nc1cc(S(=O)(=O)N2CCOCC2)ccc1N1CCCC1)c1ccc(Cl)cc1	/	/	.	.	.	/
N#C/C(=C/c1ccco1)C(N)=S	57	+	.	.	.	.
O=C(NCC(c1ccco1)N1CCCC1)c1sc2ccccc2c1Cl (stereo unspecified)	84.7	+	.	.	.	.
C=C(C)C(=O)N1CC2(CC(c3cccc(NC(=O)/C=C\C=C/C)c3)=NO2)C[C@H]1C(N)=O (stereo partly specified)	.	.	.	.	.	.
COC(=O)C1=C(C(=O)OC)SC(=C2C(=S)C(C)(C)N(C(=O)CC(C)C)c3ccccc32)S1	.	.	.	.	.	84
CCCCN(C(=O)c1cccc2c(=O)c(C)c(-c3ccccc3)oc12)c1ccccc1	.	.	/	/	.	.
O=C(N/N=C/c1ccc[nH]1)c1cc2ccccc2cc1O	76	.	.	.	.	.
Cc1ccc(-c2n[nH]c(=S)n2C)cc1	.	.	/	/	.	94
Cc1cn([C@H]2C[C@H](O)[C@@H](CCC(=O)NCc3ccccc3)O2)c(=O)[nH]c1=O	/	/	/	/	.	/
CC(C)(C)CC(C)(C)N=C1Nc2ccccc2NC12C[C@H]1CCC(=O)N3CC[C@@H](C2)[C@@H]13 (stereo partly specified)	/	/	/	/	.	/
O=C(NCC1CCCO1)C1CCN(S(=O)(=O)c2ccc(Br)cc2)CC1 (stereo unspecified)	.	.	.	.	.	.
Cc1cc(O)c(C=Nc2ccc(Cl)cn2)c(=O)o1	59	+	.	.	.	.
CNC(=S)SCCOc1ccccc1	.	.	.	.	36	.
COc1ccc(N2C(=O)CC(Sc3nc(C)c4c(n3)CCCC4)C2=O)cc1 (stereo unspecified)	.	.	.	.	.	.
Cc1ccc(-c2nn(-c3ccccc3)cc2C(=O)Nc2cccc(S(=O)(=O)NC3=NCCC3)c2)cc1	/	/	/	/	.	/
SMILES	eIF4H inh	PABP FP inh	A3G deaminase	A3A deaminase	PABP1 MLLE inh	PHOSPHO1 block
CCOC(=O)c1sc2nc3c(SCCC#N)cc(C(=O)c4cc(F)ccc4O)cn3c(=O)c2c1C	.	.	.	.	.	.
Cc1cccc(NC(=O)CCS(=O)(=O)c2ccc3c(c2)NC(=O)CS3)n1	.	+	.	.	.	.
O=C(O)CCN1C(=O)/C(=C/c2ccc(-c3nc4ccccc4s3)o2)SC1=S	?	?	.	.	.	101.1
CC(OC(=O)CC1CC2CCC1C2)C(=O)Nc1cccc(S(=O)(=O)N2CCOCC2)c1 (stereo unspecified)	/	/	.	.	.	/
Cc1[nH]c2ccccc2c1CC(=O)O	.	.	.	.	.	.
CCOc1ccc2nc(NC(=S)NCc3ccccc3)sc2c1	.	.	.	.	.	72
O=C(N/N=C/c1ccc(N2CCOCC2)cc1)c1ccccc1OCCOc1ccccc1	104.3	+	.	.	.	.
O=C(Nc1ccc(F)c(Cl)c1)Nc1nnc([C@H]2C[C@H](O)[C@@H](CO)O2)s1	/	/	/	/	.	/
CC1=C(C#N)C(=O)N(C2CCS(=O)(=O)C2)C(=O)/C1=C\c1ccco1 (stereo unspecified)	102	+	.	.	/	.
O=S(=O)(Nc1ccccc1)c1cccc2nsnc12	71.2	.	.	.	.	.
O=C(Nc1ccccc1)Nc1ccc(O)c2ccccc12	/	/	.	.	/	/
Cc1nc2ccccc2c(=O)[nH]1	.	.	.	.	.	.
COc1cc2ccccc2cc1C(=O)NC(=S)Nc1cccc(C(=O)O)c1	.	.	.	.	40	.
O=c1cc(-c2ccccc2)oc2cc(O)c(O)c(O)c12	/	/	.	.	.	/
COc1ccc(NC(=O)C(C)Sc2ccccc2)cc1 (stereo unspecified)	.	.	.	.	.	62
O=C(O)c1ccc(N2C(=O)CC(N3CCN(c4cccc(C(F)(F)F)c4)CC3)C2=O)cc1 (stereo unspecified)	.	.	.	.	.	.
CCOc1ccc(-c2nc(=S)[nH][nH]2)cc1	.	.	.	.	.	100
O=C1C=CC(=O)N1c1ccc(Nc2ccccc2)cc1	/	/	/	/	41.1	/
CC(=O)N1CCc2c(sc(NC(=O)c3cccc(N4C(=O)CCC4=O)c3)c2C(N)=O)C1	.	+	.	.	.	.
C=CCN1C(=O)/C(=C2/Sc3ccccc3N2CCCS(=O)(=O)O)SC1=S	.	.	.	.	41.4	.
O=C(Nc1cc(S(=O)(=O)N2CCOCC2)ccc1N1CCCCC1)c1ccccc1	/	/	.	.	.	/
Cc1c(C(=O)OCC(C)C)[nH]c2c1C(=O)CC(c1ccco1)C2 (stereo unspecified)	.	.	.	.	.	.
Cc1ccc(S(=O)(=O)Nc2c(C)n(C)n(-c3ccccc3)c2=O)cc1C(=O)OC(C)C(=O)c1ccccc1 (stereo unspecified)	/	/	/	/	.	/
CCN(CC(=O)NCc1ccc(F)cc1)C(=O)c1cccc(S(=O)(=O)N(C)c2ccc(OC)cc2)c1	/	/	/	/	.	/
CCOC(=O)c1cc(N)cc([N+](=O)[O-])c1	.	.	.	.	.	.
Cc1cscc1-c1nc(NCC2CC2)nc2ccsc12	/	/	/	/	.	/
COc1cc(OC)c([N+](=O)[O-])cc1/C=N/NC(=O)c1ccncc1	58.7	+	.	.	.	.
Cc1cnc(CNC(=O)C2CCC(=O)N(CCc3cccc(F)c3)C2)[nH]1 (stereo unspecified)	.	.	.	.	.	.
